These results are taken from the supplement of paper PMC10849652.

About 7,900 targets were measured; listed, in parts, are those with a hit and a random draw of the rest. About 0.6% of all pairs of compound and target were hits. A number with no mark means an inactive call.

Holding throughout (test): log2 fold change, soluble protein after heating vs DMSO (PISA); higher = thermal stabilisation; K562 cells, 10 uM, 30 min; active = over 0.2 and 3.5 SD of the protein, either way, in both replicates (recomputed)
Compound in experiment [1]: COC1=CC=C(C=C1)CN2C=CC3=C2C=C(C=C3)C(=O)NO
An outline of the steps: (§1)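 K562 cells at 2×10^6 cells/mL were given 10 μM compound for 30 min. Aliquots then went through 3 min of heating across 48°C-58°C, were pooled, and were extracted in PBS with 0.5% NP-40 at 4°C, and the supernatant after 21,000xg for 90 min was quantified by TMTpro 16plex LC-MS/MS with channel sums equalised. Thermal stability relative to control samples, from duplicates, is given as log2 fold change.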

Compound in experiment [2]: CON(C)C(=O)N1N=C(c2cc(F)ccc2F)S[C@@]1(CCCN)c1ccccc1 [filanesib]
Summed up:
as §1

Compound in experiment [3]: CO[C@H]1C[C@@H]2CC[C@@H](C)[C@@](O)(O2)C(=O)C(=O)N2CCCC[C@H]2C(=O)O[C@H]([C@H](C)C[C@@H]2CC[C@H](n3cnnn3)[C@H](OC)C2)CC(=O)[C@H](C)/C=C(\C)[C@@H](O)[C@@H](OC)C(=O)[C@H](C)C[C@H](C)/C=C/C=C/C=C/1C [zotarolimus]
An outline of the steps:
as §1

Compound in experiment [4]: COc1cc(C(=O)O)ccc1NC(=O)[C@@H]1N[C@@H](CC(C)(C)C)[C@](C#N)(c2ccc(Cl)cc2F)[C@H]1c1cccc(Cl)c1F [idasanutlin]
Summed up: as §1

Compound in experiment [5]: COc1cc(Nc2ncc3c(n2)-c2ccc(Cl)cc2C(c2c(F)cccc2OC)=NC3)ccc1C(=O)O [alisertib]
Summed up:
as §1

Compound in experiment [6]: COc1cc2nc(-c3cc(F)ccc3O)nc(N[C@@H]3CNC[C@H]3C(C)(C)O)c2cc1OC
An outline of the steps: as §1

Compound in experiment [7]: COc1cc2ncnc(Nc3ccc(F)c(Cl)c3)c2cc1OCCCN1CCOCC1 [gefitinib]
Summed up:
as §1

Compound in experiment [8]: COc1cccc2cc(-c3nc([C@H]4CC[C@H](C(=O)O)CC4)n4ncnc(N)c34)[nH]c12
Summed up: as §1

Compound in experiment [9]: CS(=O)(=O)CCNCc1ccc(-c2ccc3ncnc(Nc4ccc(OCc5cccc(F)c5)c(Cl)c4)c3c2)o1 [lapatinib]
An outline of the steps: as §1

Compound in experiment [10]: CS(=O)(=O)N1CCN(Cc2cc3nc(-c4cccc5[nH]ncc45)nc(N4CCOCC4)c3s2)CC1 [pictilisib]
Summed up: as §1

Sequence of UniProt Q8WXF1 (Q8WXF1 whole entry, looked up): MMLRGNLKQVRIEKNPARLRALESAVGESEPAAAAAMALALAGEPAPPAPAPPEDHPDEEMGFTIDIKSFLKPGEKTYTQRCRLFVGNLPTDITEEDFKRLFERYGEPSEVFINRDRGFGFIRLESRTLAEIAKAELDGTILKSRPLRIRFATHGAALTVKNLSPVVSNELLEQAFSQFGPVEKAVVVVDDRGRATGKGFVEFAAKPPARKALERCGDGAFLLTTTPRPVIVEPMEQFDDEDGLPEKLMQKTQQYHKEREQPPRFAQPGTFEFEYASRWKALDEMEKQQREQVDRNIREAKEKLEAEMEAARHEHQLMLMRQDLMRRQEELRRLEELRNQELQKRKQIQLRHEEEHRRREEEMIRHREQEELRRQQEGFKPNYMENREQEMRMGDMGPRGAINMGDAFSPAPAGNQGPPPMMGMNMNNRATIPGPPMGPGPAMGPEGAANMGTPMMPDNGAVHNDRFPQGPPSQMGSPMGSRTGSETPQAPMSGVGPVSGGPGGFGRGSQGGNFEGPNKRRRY
Sequence of UniProt P53609 (P53609 whole entry, looked up): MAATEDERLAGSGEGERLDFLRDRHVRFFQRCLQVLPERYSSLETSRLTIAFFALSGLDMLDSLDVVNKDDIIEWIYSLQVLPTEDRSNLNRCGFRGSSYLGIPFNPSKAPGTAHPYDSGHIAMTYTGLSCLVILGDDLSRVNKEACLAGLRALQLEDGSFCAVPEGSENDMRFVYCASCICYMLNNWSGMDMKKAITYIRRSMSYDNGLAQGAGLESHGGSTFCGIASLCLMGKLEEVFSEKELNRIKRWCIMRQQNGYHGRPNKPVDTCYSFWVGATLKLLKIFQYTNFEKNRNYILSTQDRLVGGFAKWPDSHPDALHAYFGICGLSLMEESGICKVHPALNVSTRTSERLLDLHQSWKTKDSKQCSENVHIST
Sequence of UniProt Q05655 (Q05655 whole entry, looked up): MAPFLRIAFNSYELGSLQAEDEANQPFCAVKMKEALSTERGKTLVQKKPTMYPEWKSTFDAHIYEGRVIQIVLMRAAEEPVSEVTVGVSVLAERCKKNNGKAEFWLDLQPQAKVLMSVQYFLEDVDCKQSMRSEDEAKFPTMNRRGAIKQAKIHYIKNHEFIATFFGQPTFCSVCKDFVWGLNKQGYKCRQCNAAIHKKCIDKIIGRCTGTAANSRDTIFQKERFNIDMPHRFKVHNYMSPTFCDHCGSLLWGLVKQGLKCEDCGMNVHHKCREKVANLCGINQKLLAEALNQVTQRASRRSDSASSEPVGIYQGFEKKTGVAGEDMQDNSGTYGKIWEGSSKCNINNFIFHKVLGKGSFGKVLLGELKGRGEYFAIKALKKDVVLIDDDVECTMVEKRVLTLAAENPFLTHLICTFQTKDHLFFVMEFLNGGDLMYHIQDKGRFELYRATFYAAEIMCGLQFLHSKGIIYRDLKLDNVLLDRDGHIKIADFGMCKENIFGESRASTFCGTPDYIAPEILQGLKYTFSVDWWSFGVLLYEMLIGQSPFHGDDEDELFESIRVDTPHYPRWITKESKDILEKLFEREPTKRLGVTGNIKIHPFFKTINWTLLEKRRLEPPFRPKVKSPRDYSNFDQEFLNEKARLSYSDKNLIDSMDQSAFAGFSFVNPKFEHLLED
Sequence of UniProt P43686 (P43686 whole entry, looked up): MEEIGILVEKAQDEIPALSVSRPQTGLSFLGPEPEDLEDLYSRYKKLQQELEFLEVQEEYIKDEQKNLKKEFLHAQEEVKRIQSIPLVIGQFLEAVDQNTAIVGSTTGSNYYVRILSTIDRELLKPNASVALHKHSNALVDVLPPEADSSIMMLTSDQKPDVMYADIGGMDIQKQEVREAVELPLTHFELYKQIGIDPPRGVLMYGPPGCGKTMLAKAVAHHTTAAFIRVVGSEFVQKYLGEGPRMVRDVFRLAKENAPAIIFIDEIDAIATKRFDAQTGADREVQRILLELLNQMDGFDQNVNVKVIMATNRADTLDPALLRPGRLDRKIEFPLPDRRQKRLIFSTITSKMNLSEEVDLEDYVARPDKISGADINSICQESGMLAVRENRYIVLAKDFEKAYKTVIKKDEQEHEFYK
Sequence of UniProt Q9Y3C6 (Q9Y3C6 whole entry, looked up): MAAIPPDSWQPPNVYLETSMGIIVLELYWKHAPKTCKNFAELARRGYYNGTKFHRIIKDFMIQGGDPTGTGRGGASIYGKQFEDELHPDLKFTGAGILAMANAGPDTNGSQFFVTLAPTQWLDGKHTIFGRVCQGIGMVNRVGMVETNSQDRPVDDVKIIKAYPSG
Sequence of UniProt Q96A00 (Q96A00 whole entry, looked up): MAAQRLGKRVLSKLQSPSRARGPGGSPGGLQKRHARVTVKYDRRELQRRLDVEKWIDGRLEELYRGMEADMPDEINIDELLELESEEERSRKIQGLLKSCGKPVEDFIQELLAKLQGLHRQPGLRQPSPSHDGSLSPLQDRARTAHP
Sequence of UniProt Q86TP1 (Q86TP1 whole entry, looked up): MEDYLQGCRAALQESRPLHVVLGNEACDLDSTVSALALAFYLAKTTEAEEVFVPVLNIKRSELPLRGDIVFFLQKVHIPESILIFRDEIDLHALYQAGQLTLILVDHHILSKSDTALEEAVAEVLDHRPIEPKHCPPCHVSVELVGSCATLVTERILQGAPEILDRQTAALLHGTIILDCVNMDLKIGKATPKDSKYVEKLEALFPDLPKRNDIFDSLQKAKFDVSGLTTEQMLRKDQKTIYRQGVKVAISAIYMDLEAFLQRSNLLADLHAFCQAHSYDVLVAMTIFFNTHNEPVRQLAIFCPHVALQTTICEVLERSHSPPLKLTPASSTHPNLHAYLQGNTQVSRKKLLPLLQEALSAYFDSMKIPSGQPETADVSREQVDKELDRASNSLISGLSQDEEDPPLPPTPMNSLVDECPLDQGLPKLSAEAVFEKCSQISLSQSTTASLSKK
Sequence of UniProt P48426 (P48426 whole entry, looked up): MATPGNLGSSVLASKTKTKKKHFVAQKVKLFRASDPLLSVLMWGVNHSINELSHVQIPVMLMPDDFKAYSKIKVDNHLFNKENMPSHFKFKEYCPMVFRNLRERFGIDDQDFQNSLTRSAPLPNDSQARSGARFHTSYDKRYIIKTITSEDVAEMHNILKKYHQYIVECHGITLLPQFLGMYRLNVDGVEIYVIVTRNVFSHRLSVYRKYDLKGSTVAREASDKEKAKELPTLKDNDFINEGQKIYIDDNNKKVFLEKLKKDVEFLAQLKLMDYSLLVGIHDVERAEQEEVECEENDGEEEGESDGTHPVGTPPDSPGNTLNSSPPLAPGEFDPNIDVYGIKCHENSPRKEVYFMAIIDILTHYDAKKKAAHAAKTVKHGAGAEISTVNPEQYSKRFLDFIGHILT
Sequence of UniProt P50897 (P50897 whole entry, looked up): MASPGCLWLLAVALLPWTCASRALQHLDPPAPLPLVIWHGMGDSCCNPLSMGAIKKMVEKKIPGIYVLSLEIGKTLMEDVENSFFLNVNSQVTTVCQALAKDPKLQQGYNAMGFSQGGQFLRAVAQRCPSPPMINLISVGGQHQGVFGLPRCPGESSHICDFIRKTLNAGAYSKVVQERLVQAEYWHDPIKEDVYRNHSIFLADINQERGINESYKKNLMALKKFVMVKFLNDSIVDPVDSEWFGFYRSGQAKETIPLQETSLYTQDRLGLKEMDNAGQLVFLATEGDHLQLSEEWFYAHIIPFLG
Sequence of UniProt Q15172 (Q15172 whole entry, looked up): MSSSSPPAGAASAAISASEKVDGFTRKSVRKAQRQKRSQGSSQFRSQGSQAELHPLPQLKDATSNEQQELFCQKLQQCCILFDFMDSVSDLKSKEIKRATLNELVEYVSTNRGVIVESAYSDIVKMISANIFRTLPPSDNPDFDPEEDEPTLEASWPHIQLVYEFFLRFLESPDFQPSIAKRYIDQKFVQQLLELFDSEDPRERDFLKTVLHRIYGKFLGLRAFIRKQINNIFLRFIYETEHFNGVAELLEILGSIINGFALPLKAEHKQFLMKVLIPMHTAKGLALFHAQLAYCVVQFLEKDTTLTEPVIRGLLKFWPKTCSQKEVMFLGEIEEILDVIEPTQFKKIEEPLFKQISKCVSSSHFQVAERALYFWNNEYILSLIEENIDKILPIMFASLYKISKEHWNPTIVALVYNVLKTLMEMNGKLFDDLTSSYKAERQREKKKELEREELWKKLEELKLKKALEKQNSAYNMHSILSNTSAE
Sequence of UniProt Q99460 (Q99460 whole entry, looked up): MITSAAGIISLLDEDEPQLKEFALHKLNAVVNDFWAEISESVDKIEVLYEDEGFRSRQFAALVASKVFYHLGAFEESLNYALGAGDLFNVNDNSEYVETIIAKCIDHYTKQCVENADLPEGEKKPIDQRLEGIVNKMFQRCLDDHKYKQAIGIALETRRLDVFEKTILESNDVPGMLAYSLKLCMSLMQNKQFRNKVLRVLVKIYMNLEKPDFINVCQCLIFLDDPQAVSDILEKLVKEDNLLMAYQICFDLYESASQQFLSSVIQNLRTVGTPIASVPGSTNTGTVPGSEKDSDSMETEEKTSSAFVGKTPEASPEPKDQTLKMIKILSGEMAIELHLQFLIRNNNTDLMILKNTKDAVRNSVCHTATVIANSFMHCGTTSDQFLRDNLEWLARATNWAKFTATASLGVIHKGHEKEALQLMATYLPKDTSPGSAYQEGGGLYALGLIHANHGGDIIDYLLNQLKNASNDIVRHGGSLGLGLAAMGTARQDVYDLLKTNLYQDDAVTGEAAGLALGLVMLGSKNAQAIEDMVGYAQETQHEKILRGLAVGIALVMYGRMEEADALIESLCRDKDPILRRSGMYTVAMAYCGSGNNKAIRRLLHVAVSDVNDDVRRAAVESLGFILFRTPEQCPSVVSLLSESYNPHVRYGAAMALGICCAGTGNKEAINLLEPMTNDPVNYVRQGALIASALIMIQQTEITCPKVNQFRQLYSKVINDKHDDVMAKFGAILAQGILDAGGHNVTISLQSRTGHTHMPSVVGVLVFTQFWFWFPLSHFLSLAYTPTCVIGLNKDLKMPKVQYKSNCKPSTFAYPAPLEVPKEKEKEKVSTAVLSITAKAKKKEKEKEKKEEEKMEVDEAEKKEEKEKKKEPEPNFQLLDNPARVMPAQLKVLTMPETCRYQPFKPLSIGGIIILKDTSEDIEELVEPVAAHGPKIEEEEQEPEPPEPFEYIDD

For PRKCD (UniProt Q05655), the log2 fold change in experiment [1] was -0.019; in experiment [2], -0.004; in [3] it was 0.032; in experiment [4], -0.017; in [5], 0.037; in experiment [6] it was -0.003. In addition, the log2 fold change in [7] was -0.002; in experiment [8] it was 0.074; in experiment [9], 0.02; in experiment [10], 0.026.

In the case of POLR2K (UniProt P53803), the log2 fold change is -0.052 in experiment [1]; 0.071 in [2]; -0.05 in experiment [3]; -0.101 in experiment [4]; -0.005 in [5]; 0.134 in [6]. Further, the log2 fold change is -0.012 in experiment [7], -0.213 in experiment [8], 0.003 in experiment [9] and 0.117 in [10].

For PPIL1 (UniProt Q9Y3C6), the log2 fold change in [1] was -0.079; in experiment [2], 0.05; in experiment [3] it was -0.008; in [4] it was -0.015; in experiment [5] it was -0.078; in [6], 0.12. Moreover, the log2 fold change in experiment [7] was -0.023; in experiment [8], -0.017; in [9], -0.051; in experiment [10], -0.028.

In the case of PPP2R5A (UniProt Q15172), the log2 fold change in experiment [1] was 0.034; in experiment [2], -0.135; in [3] it was 0.002; in [4], -0.206; in experiment [5], -0.064; in [6] it was 0.032. The log2 fold change in experiment [7] was -0.043; in [8], 0.005; in experiment [9], 0.047; in experiment [10] it was -0.096.

Regarding PURA (UniProt Q00577), the log2 fold change is -0.336 in experiment [1]; 0.277 in [2]; -0.093 in [3]; 0.179 in experiment [4]; -0.106 in experiment [5]; -0.052 in experiment [6]. Moreover, the log2 fold change in experiment [7] was -0.024; in experiment [8], -0.113; in experiment [9] it was 0.104; in [10] it was -0.071.

On to PPP1R14A (UniProt Q96A00), for which the log2 fold change in experiment [1] is 0.016; in [2], 0.031; in experiment [3], -0.028; in experiment [4], -0.013; in experiment [5], -0.041; in experiment [6], 0.039. Besides, the log2 fold change in [7] was 0.012; in experiment [8], -0.079; in experiment [9] it was -0.057; in experiment [10] it was 0.017.

As for PSPC1 (UniProt Q8WXF1), the log2 fold change in [1] is 0.008; in [2] it was 0.048; in [3] it was 0.026; in experiment [4], 0.03; in experiment [5] it was -0.084; in experiment [6] it was -0.146. The log2 fold change in experiment [7] is 0.061; in [8], -0.042; in [9], 0.152; in [10], -0.081.

PPT1 (UniProt P50897): the log2 fold change in experiment [1] was 0.021; in experiment [2], -0.241 (active); in experiment [3], -0.043; in experiment [4], 0.005; in experiment [5], -0.041; in experiment [6], -0.041. Moreover, the log2 fold change in experiment [7] was -0.03; in experiment [8] it was 0.074; in experiment [9], -0.038; in [10], 0.052.

In the case of PRUNE1 (UniProt Q86TP1), the log2 fold change in experiment [1] is -0.083; in [2], -0.047; in [3] it was 0.026; in experiment [4] it was 0.023; in [5], 0.091; in [6], 0.059. Further, the log2 fold change is 0.006 in experiment [7], -0.007 in experiment [8], -0.038 in experiment [9] and 0.072 in experiment [10].

On to PTDSS1 (UniProt P48651), for which the log2 fold change in [1] was -0.015; in experiment [2], 0.075; in experiment [3], 0.053; in experiment [4], 0.124; in [5] it was -0.098; in [6] it was -0.071. Moreover, the log2 fold change is 0.041 in experiment [7], -0.012 in experiment [8], 0.04 in [9] and -0.098 in experiment [10].

Turning to PSMD1 (UniProt Q99460), the log2 fold change in experiment [1] is 0.009; in [2], -0.002; in [3], 0.011; in experiment [4], -0.005; in experiment [5] it was -0.126; in experiment [6], -0.077. Also, the log2 fold change is -0.046 in experiment [7], -0.056 in [8], 0.069 in [9] and -0.052 in experiment [10].

Consider PIP4K2A (UniProt P48426), for which the log2 fold change is 0.022 in experiment [1]; 0.006 in experiment [2]; -0.002 in experiment [3]; -0.11 in experiment [4]; -0.018 in experiment [5]; 0.379 (active) in experiment [6]. In addition, the log2 fold change was 0.017 in [7], 0.314 in experiment [8], -0.054 in experiment [9] and 0.132 in experiment [10].

With PGGT1B (UniProt P53609), the log2 fold change was -0.112 in experiment [1]; 0.047 in experiment [2]; -0.006 in [3]; -0.025 in [4]; -0.03 in [5]; -0.031 in experiment [6]. Besides, the log2 fold change in [7] is -0.013; in experiment [8] it was 0.058; in experiment [9], -0.019; in experiment [10], 0.037.

For PSMC4 (UniProt P43686), the log2 fold change is -0.052 in experiment [1]; 0.066 in experiment [2]; 0.008 in experiment [3]; 0.017 in experiment [4]; -0.049 in experiment [5]; -0.007 in experiment [6]. Also, the log2 fold change was -0.052 in experiment [7], -0.022 in experiment [8], 0.033 in experiment [9] and -0.099 in [10].

As to PRKACB isoform 2 (UniProt P22694), the log2 fold change in [1] is -0.045; in [2] it was -0.098; in [3], 0.021; in experiment [4] it was -0.01; in experiment [5] it was -0.037; in experiment [6], 0.124. Also, the log2 fold change is 0.015 in experiment [7], 0.03 in experiment [8], -0.018 in [9] and -0.018 in experiment [10].
